# Results: ChEMBL document CHEMBL3988442, “University of Dundee, Small-Polar-MMV Screening Library” (2021)
# The whole screen tested about 69,000 compounds, of which about 1,000 (1.4%) showed an effect of 50% or more. The full list was thinned out, with strong results kept by preference.
# System: Leishmania donovani
# Assay: Leishmania intramacrophage assay
# Assay type: functional, organism-based
# Parameters: scale not given: in the data most compounds retested in dose-response had high values
smiles,measurement,setting,value
N#Cc1ccc(C(=O)N2CC[C@H]3[C@H]2CCN3CC2CCOCC2)cc1.O=C(O)C(F)(F)F,Percent Effect,"30.3 µM, […]",9.058%
Cc1nc(CNc2ccccc2CCC(F)(F)F)cs1,Percent Effect,"30.3 µM, […]",6.456%
Cc1cnc(NC(=O)c2csc(NCC(C)C)n2)s1,Percent Effect,"30.3 µM, […]",62.13%
O=C(Nc1ccccn1)c1csc(NC2CCCC2)n1,Percent Effect,"30.3 µM, […]",-23.02%
O=C(Nc1nccs1)c1csc(NC2CCCC2)n1,Percent Effect,"30.3 µM, […]",48.24%
Cc1cccc(NC(=O)c2csc(NCC(C)C)n2)n1,Percent Effect,"30.3 µM, […]",-8.581%
Cc1cnc(NC(=O)c2csc(NC3CCCC3)n2)s1,Percent Effect,"30.3 µM, […]",92.33%
CC(=O)NCC1CCC2(CCN(c3nccc(C4CCCC4)n3)CC2)O1 (stereo unspecified),Percent Effect,"30.3 µM, […]",3.551%
Cn1cc(N2CC3(COCCN(Cc4ccccn4)C3)OCC2=O)cn1.O=C(O)C(F)(F)F (stereo unspecified),Percent Effect,"30.3 µM, […]",33.72%
COc1cccc(C(=O)NCC2CCN(C(=O)c3ccoc3)CC2)c1,Percent Effect,"30.3 µM, […]",42%
CCn1cc(CN2C[C@H]3CC[C@@H]2CN(C(=O)c2ccncc2)C3)cn1,Percent Effect,"30.3 µM, […]",-21.9%
CCC(C)c1csc(NC(=O)c2sc(-c3nnc[nH]3)nc2C)n1 (stereo unspecified),Percent Effect,"30.3 µM, […]",32.74%
CCC(C)c1csc(NC(=O)Cc2csc(-c3nnc[nH]3)n2)n1 (stereo unspecified),Percent Effect,"30.3 µM, […]",56.95%
CC(C)c1nnc(NC(=O)Cc2csc(-c3nnc[nH]3)n2)s1,Percent Effect,"30.3 µM, […]",6.395%
Cc1cc2nc(-c3cn(C4CCNCC4)nn3)[nH]c2cc1C,Percent Effect,"30.3 µM, […]",79.71%
COc1cccc(CCn2ccnc2-c2cn(C3CCNCC3)nn2)c1,Percent Effect,"30.3 µM, […]",-3.244%
Cc1cccc2[nH]c(-c3cn(C4CCNCC4)nn3)nc12,Percent Effect,"30.3 µM, […]",8.553%
Cc1ccc2[nH]c(-c3cn(C4CCNCC4)nn3)nc2c1C,Percent Effect,"30.3 µM, […]",79.71%
Cc1ccc(-n2ccnc2-c2cn(C3CCNCC3)nn2)c(Cl)c1,Percent Effect,"30.3 µM, […]",17.13%
OCCc1ccccc1-n1ccnc1-c1cn(C2CCNCC2)nn1,Percent Effect,"30.3 µM, […]",-17.07%
CSc1ccccc1-n1ccnc1-c1cn(C2CCNCC2)nn1,Percent Effect,"30.3 µM, […]",-6.736%
Cc1c(C)c(C)c2[nH]c(-c3cn(C4CCNCC4)nn3)nc2c1C,Percent Effect,"30.3 µM, […]",88.31%
Clc1ccccc1CCn1ccnc1-c1cn(C2CCNCC2)nn1,Percent Effect,"30.3 µM, […]",-11.26%
CCCc1noc(CN2CCOCC2C)n1 (stereo unspecified),Percent Effect,"30.3 µM, […]",-25.75%
COCc1noc(Cn2ncn3cccc3c2=O)n1,Percent Effect,"30.3 µM, […]",-34.29%
Cc1nccc(N[C@H]2CN(C(=O)CN3CCOCC3)C[C@@H]2C(C)C)n1,Percent Effect,"30.3 µM, […]",9.574%
CC(C)n1cnc2c1C(C(=O)N1CCOCC1)N(CC1CC1)CC2.O=C(O)C(F)(F)F (stereo unspecified),Percent Effect,"30.3 µM, […]",17.66%
O=C(NCc1ccccn1)Nc1ccc2[nH]nnc2c1,Percent Effect,"30.3 µM, […]",23.78%
Cn1ccc(CN2CCCC23CCN(Cc2ccccc2F)CC3)n1.O=C(O)C(F)(F)F.O=C(O)C(F)(F)F,Percent Effect,"30.3 µM, […]",36.62%
O=C(O)[C@@H]1CN(Cc2ccc3nsnc3c2)C[C@H]1c1cccnc1,Percent Effect,"30.3 µM, […]",23.58%
Cc1ccccc1-c1noc(CN2CCn3c(nnc3C3CC3)C2)n1,Percent Effect,"30 µM, 30.03 µM",9.47%
COc1cccc(CN2CC(O)CN(C(=O)C3CCC3)CC2=O)c1OC (stereo unspecified),Percent Effect,"30.3 µM, […]",10.32%
COc1c(C2CCCN2C(=O)c2ccoc2C)c(C)nn1C (stereo unspecified),Percent Effect,"30.3 µM, […]",0.8433%
CCn1nc(C)cc1C(=O)NCc1cc(N(C)C)nc2ccccc12,Percent Effect,"30.3 µM, […]",34.59%
Cc1nn(C)c(C)c1C(=O)NCc1cc(N(C)C)nc2ccccc12,Percent Effect,"30.3 µM, […]",50.16%
Cc1nn(C)cc1C(=O)NCc1cc(N(C)C)nc2ccccc12,Percent Effect,"30.3 µM, […]",27.45%
CCOC(=O)C1(Cc2ccc(Cl)cc2)CCN(Cc2ncc[nH]2)CC1,Percent Effect,"30.3 µM, […]",14.14%
CNc1ncc(CN(C)C(=O)c2ccccc2C2CCNC2)cn1 (stereo unspecified),Percent Effect,"30.3 µM, […]",-3.65%
N#Cc1c(Cl)nsc1NCc1cccnc1OC1CCCC1,Percent Effect,"30.3 µM, […]",98.68%
CN(C)c1ncccc1CNc1snc(Cl)c1C#N,Percent Effect,"30.3 µM, […]",-27.87%
Cc1ncsc1C(=O)NCc1ccnc(OCC(F)(F)F)c1,Percent Effect,30 µM,34.79%
N#Cc1c(Cl)nsc1NCc1ccc(N2CCSCC2)cc1,Percent Effect,"30.3 µM, […]",88.25%
N#Cc1c(Cl)nsc1NCc1cccnc1OCC(F)(F)F,Percent Effect,"30.3 µM, […]",71.75%
N#Cc1c(Cl)nsc1NCc1ccnc(OCC(F)(F)F)c1,Percent Effect,"30.3 µM, […]",96.62%
Cc1n[nH]cc1CNCc1ccnc(OCC(F)(F)F)c1.Cl,Percent Effect,"30.3 µM, […]",28.01%
N#Cc1c(Cl)nsc1NCc1ccc(N2CCC(CO)CC2)cc1,Percent Effect,"30.3 µM, […]",13.7%
N#Cc1c(Cl)nsc1NCc1ccc(N2CCCC(C(N)=O)C2)cc1 (stereo unspecified),Percent Effect,"30.3 µM, […]",27.85%
COc1ncccc1CNc1snc(Cl)c1C#N,Percent Effect,"30.3 µM, […]",30.49%
O=S(=O)(NCc1cccnc1OC1CCCC1)N1CCCCC1,Percent Effect,"30.3 µM, […]",-4.69%
CC(O)CNC(=O)NCc1cccnc1OC1CCCC1 (stereo unspecified),Percent Effect,"30 µM, 30.03 µM",16.57%
COc1ncc(-c2ccc(NC(C)=O)cc2)c(OC)n1,Percent Effect,"30.3 µM, […]",5.344%
CCOCC1CN(C(=O)C2CCOCC2)Cc2cnn(C)c21 (stereo unspecified),Percent Effect,"30.3 µM, […]",-4.533%
COCCN1C[C@@H]2[C@@H](OC)CCN(Cc3cccs3)[C@@H]2C1.O=C(O)C(F)(F)F.O=C(O)C(F)(F)F,Percent Effect,"30.3 µM, […]",25.04%
NC(=O)Cn1cc(NC(=O)N2CCSCC2)cn1,Percent Effect,30 µM,-2.179%
CCOc1ccc2nc(NC(=O)c3c(C(=O)O)cnn3C)sc2c1,Percent Effect,"30.3 µM, […]",4.578%
Cc1c(Cl)ccc2ccc(NC(CO)CO)nc12,Percent Effect,"30.3 µM, […]",6.475%
CC(NC(=O)Cn1cc(C(N)=O)c(-c2ccccc2)n1)C1CC1 (stereo unspecified),Percent Effect,"30.3 µM, […]",12.7%
CC(C)(C)c1ccc(C(=O)C2CCCN(C(=O)CNS(C)(=O)=O)C2)cc1 (stereo unspecified),Percent Effect,"30.3 µM, […]",1.067%
CC(C)(N)C(=O)N1CCCC(C(=O)c2ccc(C(C)(C)C)cc2)C1 (stereo unspecified),Percent Effect,"30.3 µM, […]",91.24%
CC(=O)NCC(=O)N1CCCC(C(=O)c2ccc(C(C)(C)C)cc2)C1 (stereo unspecified),Percent Effect,"30.3 µM, […]",16.87%
Cc1cc(COC(=O)[C@@H]2Cc3ccccc3CN2S(C)(=O)=O)no1,Percent Effect,"30.3 µM, […]",12.34%
Cc1nccc(NCc2cncc3c2CCN(CCN(C)C)C3)n1,Percent Effect,"30.3 µM, […]",29.74%
Cc1nccc(NCc2cncc3c2CCN(CC2CC2)C3)n1.Cl.Cl,Percent Effect,"30.3 µM, […]",25.61%
Cc1nccc(NCc2cncc3c2CCN(CC2CCOC2)C3)n1.Cl.Cl (stereo unspecified),Percent Effect,"30.3 µM, […]",55.7%
CCOC(=O)CC1(Nc2nc(C)nc3c2cnn3C)CCCCC1,Percent Effect,"30.3 µM, […]",50.84%
Cc1nc(NC2(CN3CCCCC3)CCCCC2)c2cnn(C)c2n1,Percent Effect,"30.3 µM, […]",21.44%
COCC1(Nc2nc(C)nc3c2cnn3C)CCCC1,Percent Effect,"30.3 µM, […]",32.37%
CCOc1ccccc1C1=CCN(C(=O)C2CCN(C)C(=O)C2)CC1 (stereo unspecified),Percent Effect,30 µM,-1.516%
O=C1CC(NCc2cccc(O)c2)CN1CCc1cccc(Cl)c1 (stereo unspecified),Percent Effect,"30.3 µM, […]",24.84%
Cc1nnc(NC(=O)C2CSCN2C(=O)C2CCCC2)s1 (stereo unspecified),Percent Effect,"30.3 µM, […]",-31.76%
O=C(c1cc(-c2ccn(CC3CC3)n2)n2ccccc12)N1CCOCC1,Percent Effect,"30.3 µM, […]",88.37%
O=C(O)c1cc(-c2ccn(CC3CC3)n2)n2ccccc12,Percent Effect,"30.3 µM, […]",20%
O=C(c1cc(-c2ccn(CC3CC3)n2)n2ccccc12)N1CCCO1,Percent Effect,"30.3 µM, […]",27.45%
O=C(c1ccc(NCc2ccco2)nc1)N1CCc2ccccc21,Percent Effect,"30.3 µM, […]",-1.41%
Fc1ccc2[nH]c3c(c2c1)CCN1C(c2ccccn2)N2CCC31CC2 (stereo unspecified),Percent Effect,"30.3 µM, […]",22.17%
Fc1ccc2[nH]c3c(c2c1)CCN1C(c2ccncc2)N2CCC31CC2 (stereo unspecified),Percent Effect,"30.3 µM, […]",86.05%
CC(=O)NC1CCCc2c1[nH]c1ccc(F)cc21 (stereo unspecified),Percent Effect,"30.3 µM, […]",4.787%
O=C(OCc1ccccc1)N1CC[C@H]2CC(CO)O[C@@H]2C1 (stereo partly specified),Percent Effect,"30.3 µM, […]",-47.27%
CN1CCC(n2nc(Cc3cccc(Cl)c3)nc2Cn2ccnc2)CC1,Percent Effect,"30.3 µM, […]",15.54%
Cc1noc(C)c1CCCNC(=O)C1CCN(C(=O)C2CC2)CC1,Percent Effect,"30.3 µM, […]",-2.423%
CC(C)Cc1noc(C2CCCN(C(=O)CCc3cnn(C)c3)C2)n1 (stereo unspecified),Percent Effect,"30.3 µM, […]",5.747%
CCCN1CCC(NC(=O)Nc2ccc(OC)c(OC)c2)CC1,Percent Effect,"30.3 µM, […]",8.2%
CCCN1CCC(NC(=O)c2csc(C)c2-c2ccccc2)CC1,Percent Effect,"30.3 µM, […]",11.13%
CCCN1CCC(Nc2cc(-c3ccccc3)ccc2OC)CC1,Percent Effect,"30.3 µM, […]",94.4%
Cc1ccc(C2CCCN(C(=O)c3cnn(C)c3)C2)nc1 (stereo unspecified),Percent Effect,"30.3 µM, […]",-15.16%
O=C(c1cc(Cl)ccc1F)N1CCCC1Cn1cccn1 (stereo unspecified),Percent Effect,30 µM,-22.81%
COc1cc(NCc2ccncc2)c(-c2nn[nH]n2)cc1OC,Percent Effect,"30.3 µM, […]",-13.14%
COCCN1C(=O)CCC12CCN(C(=O)CNC(C)=O)CC2,Percent Effect,"30.3 µM, […]",21.99%
COc1cc(-c2cc(C3CCOC3)c(C#N)c(N)n2)ccc1O (stereo unspecified),Percent Effect,"30.3 µM, […]",14.88%
COc1ccc2c(c1)c(-c1nc(C)ncc1CN)cn2C,Percent Effect,"30.3 µM, […]",49%
COCC(=O)NCc1cnc(C)nc1-c1cn(C)c2ccc(OC)cc12,Percent Effect,"30.3 µM, […]",7.699%
COc1ccc2c(c1)c(-c1nc(N(C)C)ncc1CN)cn2C,Percent Effect,"30.3 µM, […]",97.85%
Cc1ccccc1C(C)NC(=O)CN1CCN(Cc2ccc(Br)s2)CC1 (stereo unspecified),Percent Effect,"30.3 µM, […]",-13.55%
CCn1cc(NC(=O)NCc2ccc3c(c2)OCO3)cn1,Percent Effect,30 µM,18.35%
Cc1ncsc1CN1C[C@@H]2COC[C@]2(C(=O)NC2CC(F)(F)C2)C1.O=C(O)C(F)(F)F,Percent Effect,"30.3 µM, […]",30.87%
O=C(NC1CC(F)(F)C1)[C@]12COC[C@H]1CN(Cc1ccccc1)C2.O=C(O)C(F)(F)F,Percent Effect,"30.3 µM, […]",18.84%
O=C(NC1CC(F)(F)C1)[C@]12COC[C@H]1CN(Cc1ccsc1)C2,Percent Effect,"30.3 µM, […]",55.66%
CNS(=O)(=O)c1cccc(C(C)NCc2ccc(C)c(C)c2)c1 (stereo unspecified),Percent Effect,"30.3 µM, […]",17.01%
CC(C)C[C@H](N)C(=O)N1CC2(CCNCC2)c2cc(Cl)ccc21.Cl.Cl,Percent Effect,"30.3 µM, […]",94.41%
CCOC(=O)N1CC2(CCNCC2)c2cc(Cl)ccc21.Cl,Percent Effect,"30.3 µM, […]",67.51%
C[C@@H](N)C(=O)N1CC2(CCNCC2)c2cc(Cl)ccc21.Cl.Cl,Percent Effect,"30.3 µM, […]",18.29%
Cl.Cl.O=C([C@H]1CCCN1)N1CC2(CCNCC2)c2cc(Cl)ccc21,Percent Effect,"30.3 µM, […]",35.2%
CN(C)C(=O)N1CC2(CCNCC2)c2cc(Cl)ccc21.Cl,Percent Effect,"30.3 µM, […]",-49.76%
Cl.O=C(c1ccccc1F)N1CC2(CCNCC2)c2cc(Cl)ccc21,Percent Effect,"30.3 µM, […]",46.46%
Cl.Cl.O=C([C@@H]1CSCN1)N1CC2(CCNCC2)c2cc(Cl)ccc21,Percent Effect,"30.3 µM, […]",30.82%
Cc1ccc2c(c1)C1(CCNCC1)CN2C(=O)C(C)C,Percent Effect,"30.3 µM, […]",17.68%
